Results taken from PubChem BioAssay (EPA / NIEHS).
Activity calls are given as the source filed them. How the source made its calls: active means hit-call score of the fitted dose curve at least 0.9, where 1 is the maximum; inactive means score below 0.9.

What was measured:
[1] = target: Paired box protein Pax-6 (Homo sapiens) (UniProt P26367); experiment: ATG_Pax6_CIS: Attagene CIS-FACTORIAL HepG2 Assay for human Paired Box 6 (PAX6) (AID 2282956); conditions: HepG2 CIS-FACTORIAL PAX6 reporter transcription, RNA readout; actives raise or lower the signal
Sequence of Paired box protein Pax-6 (Homo sapiens) (P26367 whole entry, looked up): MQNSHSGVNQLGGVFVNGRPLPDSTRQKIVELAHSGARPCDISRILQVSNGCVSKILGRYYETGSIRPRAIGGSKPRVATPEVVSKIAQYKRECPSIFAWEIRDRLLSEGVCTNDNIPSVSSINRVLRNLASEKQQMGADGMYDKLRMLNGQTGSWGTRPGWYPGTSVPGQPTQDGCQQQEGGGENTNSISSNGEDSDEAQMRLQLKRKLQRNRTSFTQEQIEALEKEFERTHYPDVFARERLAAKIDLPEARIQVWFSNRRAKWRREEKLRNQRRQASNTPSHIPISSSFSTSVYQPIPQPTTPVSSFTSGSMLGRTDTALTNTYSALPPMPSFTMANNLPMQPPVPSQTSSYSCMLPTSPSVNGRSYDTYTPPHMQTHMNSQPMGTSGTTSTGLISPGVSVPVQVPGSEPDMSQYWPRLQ
Method in brief: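 Read-out is reporter transcript level, measured by RT-PCR with fluorescent primer extension and capillary electrophoresis after 24 h dosing of transfected HepG2 cells. Activity in either direction fitted relative to DMSO control.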

[2] = ATG_RORE_CIS: Attagene CIS-FACTORIAL HepG2 Assay for human RAR-related Orphan Receptor Element (RORE) (AID 2282959); conditions: HepG2 Attagene cis-factorial RORE reporter, mRNA; actives raise or lower the signal
Method in brief: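 Measured here: transcript induction of a cis-regulated reporter in HepG2 cells transiently transfected via FuGene 6. After 24 h, RNA was processed by RT-PCR and fluorescent capillary electrophoresis; DMSO defined baseline activity.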

[3] = ATG_Sox_CIS: Attagene CIS-FACTORIAL HepG2 Assay for human SRY-box transcription factor (SOX) (AID 2282960); conditions: HepG2 Attagene cis-factorial SOX reporter, mRNA; actives raise or lower the signal
Method in brief: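 Using transiently transfected HepG2 cells, reporter transcription driven by cis elements was assessed 24 h after dosing. Signal was fluorescence of capillary-separated RT-PCR products, with DMSO defining baseline activity.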

[4] = target: Transcription factor Sp1 (Homo sapiens) (UniProt P08047); experiment: ATG_Sp1_CIS: Attagene CIS-FACTORIAL HepG2 Assay for human Specificity Protein 1 (Sp1) (AID 2282961); conditions: HepG2 Sp1 cis-reporter transcription, actives raise or lower the signal
Sequence of Transcription factor Sp1 (Homo sapiens) (P08047 whole entry, looked up): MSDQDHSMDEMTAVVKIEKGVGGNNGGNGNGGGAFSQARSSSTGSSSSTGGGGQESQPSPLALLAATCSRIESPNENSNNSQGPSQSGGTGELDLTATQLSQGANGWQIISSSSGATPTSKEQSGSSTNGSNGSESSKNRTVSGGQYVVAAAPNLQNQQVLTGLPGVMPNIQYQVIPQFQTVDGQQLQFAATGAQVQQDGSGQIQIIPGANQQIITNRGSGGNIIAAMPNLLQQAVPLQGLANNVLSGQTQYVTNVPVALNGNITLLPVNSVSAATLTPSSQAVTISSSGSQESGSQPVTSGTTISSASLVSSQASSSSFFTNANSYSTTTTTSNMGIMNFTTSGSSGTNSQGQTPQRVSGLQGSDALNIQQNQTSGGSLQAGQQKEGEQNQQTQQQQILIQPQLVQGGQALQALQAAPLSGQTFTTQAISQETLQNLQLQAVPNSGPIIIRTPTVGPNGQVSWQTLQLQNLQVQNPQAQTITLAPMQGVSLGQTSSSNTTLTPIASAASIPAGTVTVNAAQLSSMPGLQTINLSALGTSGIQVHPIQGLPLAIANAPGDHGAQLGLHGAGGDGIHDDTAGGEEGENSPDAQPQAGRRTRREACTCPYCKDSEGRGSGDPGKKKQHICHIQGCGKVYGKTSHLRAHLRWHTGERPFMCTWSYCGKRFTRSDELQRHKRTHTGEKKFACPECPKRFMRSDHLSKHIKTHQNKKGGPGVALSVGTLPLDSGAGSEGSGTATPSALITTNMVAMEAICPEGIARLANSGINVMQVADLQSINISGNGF
Method in brief: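 After transient transfection of HepG2 cells with cis-promoter reporter units and 24 h chemical treatment, reporter transcripts were quantified by RT-PCR and capillary electrophoresis fluorescence. Gain- and loss-of-signal fitted against DMSO.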

[5] = ATG_SREBP_CIS: Attagene CIS-FACTORIAL HepG2 Assay for human Sterol Regulatory Element Binding (SREBP) (AID 2282962); conditions: HepG2 Attagene cis-factorial SREBP reporter, mRNA; actives raise or lower the signal
Method in brief: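 Endogenous SREBP activity read as cis-element-driven reporter transcript in transiently transfected HepG2, 24 h post-dosing; quantified via RT-PCR plus capillary electrophoresis of fluorescent fragments. Gain or loss of signal fitted relative to DMSO baseline.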

[6] = target: Signal transducer and activator of transcription 3 (Homo sapiens) (UniProt P40763); experiment: ATG_STAT3_CIS: Attagene CIS-FACTORIAL HepG2 Assay for human Signal Transducer and Activator of Transcription 3 (STAT3) (AID 2282963); conditions: HepG2, Attagene cis-factorial STAT3 reporter transcription; actives raise or lower the signal
Sequence of Signal transducer and activator of transcription 3 (Homo sapiens) (P40763 whole entry, looked up): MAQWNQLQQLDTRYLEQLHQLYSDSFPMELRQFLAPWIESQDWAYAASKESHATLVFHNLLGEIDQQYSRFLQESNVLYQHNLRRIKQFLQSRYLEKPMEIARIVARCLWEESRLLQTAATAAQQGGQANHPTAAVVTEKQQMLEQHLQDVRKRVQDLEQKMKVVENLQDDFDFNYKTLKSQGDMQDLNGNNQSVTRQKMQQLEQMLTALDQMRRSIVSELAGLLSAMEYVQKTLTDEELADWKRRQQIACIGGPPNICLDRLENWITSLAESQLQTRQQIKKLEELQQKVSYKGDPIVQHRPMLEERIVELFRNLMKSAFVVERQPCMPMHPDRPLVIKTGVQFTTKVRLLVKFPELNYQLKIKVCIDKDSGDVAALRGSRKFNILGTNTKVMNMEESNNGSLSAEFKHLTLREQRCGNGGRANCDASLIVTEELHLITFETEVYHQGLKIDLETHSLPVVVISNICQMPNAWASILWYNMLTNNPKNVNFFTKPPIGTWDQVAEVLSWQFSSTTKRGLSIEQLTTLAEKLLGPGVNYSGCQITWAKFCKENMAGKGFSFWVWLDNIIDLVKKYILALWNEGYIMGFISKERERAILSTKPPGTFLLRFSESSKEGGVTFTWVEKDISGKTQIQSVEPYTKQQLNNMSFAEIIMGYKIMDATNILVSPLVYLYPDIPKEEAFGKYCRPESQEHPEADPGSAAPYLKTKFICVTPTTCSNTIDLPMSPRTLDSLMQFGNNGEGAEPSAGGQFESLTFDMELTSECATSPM
Method in brief: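 Uses human liver HepG2 transiently carrying cis-regulated reporter transcription units. Following 24 h dosing, reporter mRNA induction was detected by RT-PCR and capillary electrophoresis, analysed bidirectionally versus DMSO.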

[7] = ATG_TA_CIS: Attagene CIS-FACTORIAL HepG2 Assay for human TA Basal Promoter (AID 2282964); conditions: HepG2 Attagene CIS-factorial TA basal promoter reporter; actives raise or lower the signal
Method in brief: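 Multiplexed mRNA reporter assay, HepG2, 24 h. Reporter cDNA amplified, 6-FAM primer-extended, HpaI-cut, CE-sized; DMSO = negative control and baseline.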

[8] = ATG_TCF_b_cat_CIS: Attagene CIS-FACTORIAL HepG2 Assay for human T-Cell-Factor with beta-catenin (TCF/b-cat) (AID 2282965); conditions: HepG2 TCF/beta-catenin cis-reporter transcription, actives raise or lower the signal
Method in brief: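 In this cis-format system, transfected HepG2 cells report endogenous transcription factor activity. Readout after 24 h exposure is reporter transcript abundance from RT-PCR and capillary electrophoresis, analysed for gain or loss of signal versus DMSO.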

[9] = ATG_PXRE_CIS: Attagene CIS-FACTORIAL HepG2 Assay for human Pregnane X Receptor Element (PXRE) (AID 2282957); conditions: HepG2 Attagene CIS-FACTORIAL PXRE reporter, mRNA; actives raise or lower the signal
Method in brief: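 Read-out: fluorescence of reporter-specific RT-PCR products resolved by capillary electrophoresis, fitted bidirectionally relative to DMSO. Human HepG2 liver cells carried transfected cis-promoter reporter units and were exposed to chemicals for 24 h.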

[10] = ATG_PPRE_CIS: Attagene CIS-FACTORIAL HepG2 Assay for human Peroxisome Proliferator-activated Response Element (PPRE) (AID 2282958); conditions: HepG2 PPRE cis-element reporter, Attagene transcription factor profiling; actives raise or lower the signal
Method in brief: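 After human HepG2 hepatoma cells were transiently transfected with cis-promoter reporter constructs, they were exposed to test chemicals for 24 hours. Reporter RNA was then reverse-transcribed, PCR-amplified, FAM-labeled, HpaI-digested and quantified by capillary electrophoresis.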

Measured: AC50

C=CC(=O)OCCC(=O)O
not listed: [9] | [10]
inactive: all other assays above

O=C1CC2CC1C1CCCC21 (stereo unspecified)
active: [9] 40.8 µM
not listed: [1]
inactive: all other assays above

O=c1n(CCO)c(=O)n(CCO)c(=O)n1CCO
not listed: [1]
inactive: all other assays above

CCC(CC)C(=O)O
not listed: [1] | [9]
inactive: all other assays above

O=c1c2ccccc2oc2ccccc12
active: [9] 27.1 µM
not listed: [1] | [6] | [10]
inactive: all other assays above

O=C1CCCCCCCCCCCCCCCO1
active: [5] 100 µM
not listed: [1] | [4]
inactive: all other assays above

Cc1cc(O)c(Cl)c(C)c1Cl
inactive: [2] | [3] | [5] | [6] | [7] | [8]

CCCCC/C=C\C/C=C\CCCCCCCC(=O)OC
active: [9] 5.54 µM | [7] 100 µM
not listed: [1]
inactive: all other assays above

CCCCCC/C=C\CCCCCCCC(=O)O
not listed: [1]
inactive: all other assays above

O=CC1CC1
not listed: [1]
inactive: all other assays above

CCOc1ccc(N)c([N+](=O)[O-])c1
not listed: [1] | [6] | [9]
inactive: all other assays above

CNC(=S)N(C)C
not listed: [1] | [3] | [10]
inactive: all other assays above

[Cl][In]([Cl])[Cl]
not listed: [1] | [10]
inactive: all other assays above

O=C(O)Cc1c(Cl)ccc(Cl)c1Cl
not listed: [1] | [6] | [9]
inactive: all other assays above

CCN(Cc1cccc(S(=O)(=O)O)c1)c1ccc(C(=C2C=CC(=[N+](CC)Cc3cccc(S(=O)(=O)[O-])c3)C=C2)c2ccccc2)cc1
active: [9] 20.6 µM
not listed: [1] | [2]
inactive: all other assays above

CN(C)c1ccc(N=Nc2ccccc2C(=O)O)cc1
inactive: [2] | [5] | [6] | [7]
active: [9] 26.3 µM | [10] 17.8 µM | [3] 24.9 µM | [4] 40.8 µM | [8] 31.4 µM

Oc1ccc(Cl)cc1Cc1cc(Cl)ccc1O
active: [10] 4.48 µM | [5] 7.54 µM | [8] 18.8 µM
inactive: [9] | [4] | [6] | [7]

C=CC(C)(CCC=C(C)C)OC(=O)CC(C)C (stereo unspecified)
active: [9] 6.26 µM | [5] 118 µM
not listed: [1]
inactive: all other assays above

Nc1ccc(Oc2ccc(N)c(N)c2)cc1
active: [10] 58.4 µM | [2] 27.5 µM
not listed: [1]
inactive: all other assays above

CC(C)c1ccc(C#N)cc1
not listed: [1] | [6]
inactive: all other assays above

N#[N+]c1ccc2c(S(=O)(=O)[O-])cccc2c1O
not listed: [1] | [10]
inactive: all other assays above

CCCCCC(C)O (stereo unspecified)
not listed: [1]
inactive: all other assays above

CCC(=O)Oc1ccc(/C(CC)=C(\CC)c2ccc(OC(=O)CC)cc2)cc1
active: [9] 2.95 µM | [3] 37.8 µM | [4] 23.4 µM | [7] 38.2 µM | [8] 26.4 µM
inactive: [10] | [2] | [5] | [6]

O=C(Oc1ccccc1)c1ccc2ccccc2c1O
inactive: [3] | [4] | [5] | [8]
active: [10] 41.6 µM | [2] 34.3 µM | [6] 26.1 µM | [7] 54.9 µM

NC(=O)N=NC(N)=O
not listed: [1]
inactive: all other assays above

CCCCCCCCCCCSCC(=O)O
inactive: [9] | [3] | [8]
active: [10] 5.09 µM | [2] 51.6 µM | [5] 25.1 µM | [7] 98 µM

Cc1cccc(OCCOc2cccc(C)c2)c1
not listed: [1]
inactive: all other assays above

CCCCC(CC)COC(=O)c1ccccc1O (stereo unspecified)
active: [9] 15.3 µM
not listed: [1] | [4]
inactive: all other assays above

CC(=O)OCC(=O)[C@@]12N=C(C)O[C@@H]1C[C@H]1[C@@H]3CCC4=CC(=O)C=C[C@]4(C)[C@H]3[C@@H](O)C[C@@]12C
active: [9] 17.6 µM
not listed: [1] | [4]
inactive: all other assays above

SCCc1cnccn1
active: [9] 78.1 µM
not listed: [1] | [6] | [10]
inactive: all other assays above

COc1cc(C)ccc1C(C)C
not listed: [1]
inactive: all other assays above

CCOC(=O)N1CCC(=C2c3ccc(Cl)cc3CCc3cccnc32)CC1
active: [2] 3.42 µM | [7] 7.49 µM | [8] 8.07 µM
inactive: [3] | [5]

CC(C)=CC1CC(C)CCO1 (stereo unspecified)
not listed: [1]
inactive: all other assays above

COC(=O)c1ccccc1OC
not listed: [1] | [3]
inactive: all other assays above

CCCc1ccc(OC)cc1
not listed: [1] | [3] | [9]
inactive: all other assays above

c1ccc(CNCc2ccccc2)cc1
active: [9] 36 µM
not listed: [1]
inactive: all other assays above

Nc1ccc(Cl)cc1Cl
not listed: [1]
inactive: all other assays above

O=C(c1ccccc1)C1CCC1
not listed: [1] | [4]
inactive: all other assays above

CCCCC(CC)COCC1CO1 (stereo unspecified)
not listed: [1] | [3] | [10]
inactive: all other assays above

CC1=Nc2ccc3ccccc3c2C1(C)C
active: [9] 1.78 µM | [5] 100 µM
not listed: [1] | [10]
inactive: all other assays above

CCCCCCCCCCCCCCCC(=O)OCC
active: [9] 31.1 µM
not listed: [1]
inactive: all other assays above
